# HT1080 IDH1KD tx: HT-1080 IDH1 knockdown cell toxicity (counter line); HT-1080 IDH1 knockdown viability, ATP luminescence, 48 h; AID 686971; Potency, µM (titrated, usually from 46.1 µM), inactives show at the highest dose activity, negative = toxicity, actives largely listed as cytotoxic; actives 2% (n = 360,000);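 further: potency means the concentration at half of the fitted maximal effect; 0% = DMSO wells and -100% = cell-free medium wells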
#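 Knockdown cells (IDH1KD HT-1080) received compounds 2 h after plating at 750 cells/well and were kept 48 h at 37 °C in 5% FBS RPMI. A CellTiter-Glo luminescence read gave % activity for curve fitting.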
# IL1B secr inh: inhibitors of inflammasome signaling (IL-1 beta secretion). THP-1 LPS/ATP IL-1B secretion, AlphaLISA, 16 h; stronger effect = lower value. AID 743279. activity change, % at 57.5 µM. actives 4.7% (n = 360,000); in the data active means activity change below about -50%; inconclusive means mostly about -30% to -49%
#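 Secreted IL-1B measured by AlphaLISA bead assay after 16 h compound exposure of THP-1 cells; compounds (final up to 57.5 uM) added 1 h before LPS (250 ng/mL) and ATP (1.25 mM) stimulation; lower signal means less secretion.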
# HT1080-NT tox: kills 2HG-producing HT-1080-NT fibrosarcoma cells; AID 686970; actives 1.6% (n = 360,000); Potency, µM (doses to about 46.1 µM), for the others: at the highest dose activity, negative = less viability, actives largely listed as cytotoxic; HT-1080-NT fibrosarcoma viability, CellTiter-Glo ATP luminescence, 48 h;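 further: NT is the 2HG producing partner of a matched IDH1 knockdown line; potency means the concentration at half of the fitted maximal effect; 0% = DMSO-treated cells and -100% = media-only wells without cells; nearly all actives have a fitted effect of over 55% in size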
#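 Toxicity toward the 2HG-producing NT line was scored as %Activity, normalised to DMSO and no-cell wells, from CellTiter-Glo luminescence after 48 hours' treatment.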
# ELG1 DNA repair: blocks ELG1-dependent DNA repair in HEK293T cells; HEK293T ELG1-luciferase reporter, luminescence, 16 h; DNA damage induced by 5-fluorouridine; actives 2.3% (n = 330,000); Potency, µM (series often up to 46.1 µM), for the others: at the top dose activity change, negative = inhibition, usual class: inhibitors; further: potency means the concentration at half of the fitted maximal effect; nearly all actives have a fitted effect of over 55% in size
#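 5-Fluorouridine DNA damage + compound/DMSO, 2,000 cells/well, 16 h, 37 °C/5% CO2. ONE-Glo, 30 min RT, luminescence. Readout = decrease in reporter signal.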
# DT40 TDP1 no CPT: qHTS for Inhibitors of human tyrosyl-DNA phosphodiesterase 1 (TDP1): qHTS in cells in absence of CPT | AID 686978, 2013 | DT40 Tdp1-/- hTDP1 cells, no CPT, ATP luminescence, 48 h | actives 15% (n = 420,000) | Potency, µM (highest dose often 46.2 µM), without a hit: top-dose activity change, negative = growth inhibition, most hits filed as inhibitors; further: potency means the concentration at half of the fitted maximal effect; nearly all actives have a fitted effect of over 55% in size
#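 Growth kinetics read by CellTiter-Glo luminescence after ≥48 hr at 37 °C. Cells: DT40 Tdp1-/- stably carrying human TDP1, 400 per well, compound exposure in the absence of CPT (DMSO vehicle).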
# TDP1 cell CPT: growth inhibition of DT40 Tdp1-/-;hTDP1 cells with camptothecin (screen for TDP1 inhibitors); Potency, µM (titrated, usually from 46.2 µM), for inactives: at the top dose activity change, negative = growth inhibition, actives largely listed as inhibitors; chicken DT40 Tdp1-/-;hTDP1 cells + 20 nM CPT, ATP luminescence, 48 h; actives 12% (n = 420,000); further: potency means the concentration at half of the fitted maximal effect; nearly all actives have a fitted effect of over 55% in size
#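 Chicken DT40 Tdp1-/- cells stably complemented with human TDP1 were seeded at 400 cells/well in medium containing 20 nM camptothecin, exposed to pin-transferred compounds, and grown at 37 °C for at least 48 hr. Viability was read as ATP luminescence.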
# * marks the source's active call; other numbers are inactive results; ? = inconclusive; · = no result shown; [ ] = another dose, or the depositor's remark. Rows were chosen to be rich in hits. Some 19% of all compounds tested hit in one or more screens of this group. Unless noted, the call rests on the fitted dose curve; in most records, active means well fitted curve in the direction sought with a large enough effect; inconclusive means small, poorly fitted or top-dose-only effect, or another doubt; inactive means no such curve, though single readings can be large; an effect the other way counts as inactive or inconclusive. Unless noted, on the % scale 0 is the no-effect control and ±100 the full control effect.
SMILES,HT1080 IDH1KD tx,IL1B secr inh,HT1080-NT tox,ELG1 DNA repair,DT40 TDP1 no CPT,TDP1 cell CPT
CCc1nn(CC(=O)N(CC)Cc2ccccc2)c(=O)c2cc3occc3n12,·,·,·,·,16.4µM*,23.1µM*
Cc1ccc(COc2ccc3oc(-c4ccccc4)c(C(=O)O)c3c2)cc1,·,·,·,·,-11.0%,7.2%
COC(=O)c1ccccc1NC(=O)CN(c1ccc(Cl)cc1)S(=O)(=O)c1ccc(OC)cc1,·,·,·,·,9.2µM*,20.6µM*
COC(=O)c1cc2oc3ccccc3c2n1Cc1ccccc1Cl,·,·,·,·,-5.7%,19.7%
COc1ccc(Cn2c(C(=O)O)c(CNCc3ccc(C)o3)c3ccc(OC)cc32)cc1,·,·,·,·,-97.3%,23.1µM*
C[C@H](CO)N1C[C@H](C)[C@@H](CN(C)Cc2ccc(Oc3ccccc3)cc2)Oc2c(NS(=O)(=O)c3cn(C)cn3)cccc2C1=O,6.1%,-1.2,-14.6%,?,?,-26.5%
Cc1ccc2nc(SCC(=O)Nc3ccc4c(c3)OCCO4)[nH]c2c1,-5.8%,-14.3,-7.6%,1.3%,?,-24.9%
Cc1ccc(-c2nc(-c3cccs3)c(-c3cccs3)[nH]2)cc1,·,·,·,·,11.6µM*,14.6µM*
Nc1[nH]c(C(=O)c2ccccc2)c(-c2ccc(C(F)(F)F)cc2)c1C(=O)NCc1ccc(Cl)cc1Cl,0.6%,-6.6,-13.5%,·,?,?
Cc1cccc(-n2c(=O)c3c(c4cc(C)ccc4n3C)n(Cc3ccccc3F)c2=O)c1,·,·,·,·,?,-14.3%
CCOC(=O)C1=CCC(c2ccc(C#N)cc2)N(S(=O)(=O)c2ccc(C)cc2)C1 (stereo not drawn),?,22.1,-26.4%,·,16.4µM*,18.4µM*
COc1ccc(/C=C2\SC(=S)N(CCC(=O)Nc3ccc(O)cc3)C2=O)cc1,-0.1%,16.2,?,1.6%,-4.3%,-1.1%
COc1ccc(-c2cc(-c3ccc(C)cc3)n[nH]2)c(O)c1,?,5.7,3.5%,?,?,25.9µM*
COc1cccc(/C=N/Nc2cc(-n3nc(C)cc3-c3ccccc3)ncn2)c1O,?,58.5,?,5.17µM*,0.651µM*,0.82µM*
COCCNC(=O)CCC1CCN(Cc2cccc(Oc3ccccc3)c2)CC1,-1.4%,2.8,-5.5%,0.9%,1.2%,4.0%
COc1ccc(OC)c2sc(N(CCCN(C)C)C(=O)CCS(=O)(=O)c3ccccc3)nc12,?,-107.5*,-1.2%,?,0.651µM*,1.46µM*
O=C(O)C1CC=CCC1C(=O)N1CCN(c2nc(-c3ccccc3Cl)c3cc(Br)ccc3n2)CC1 (stereo not drawn),?,8.8,-29.9%,-4.3%,?,-28.7%
CCc1cccc(C)c1NC(=O)c1ccc2c(c1)CCN2S(=O)(=O)CC,·,·,·,·,11.6µM*,?
Cc1ccc(NC(=O)c2nc[nH]c2C(=O)NCCCNC(=O)c2[nH]cnc2C(=O)Nc2ccc(C)cc2)cc1,15.3%,-19.3,16.7%,5.17µM*,?,16.4µM*
CCn1nc(C)c(NC(=O)CCCSc2nc(-c3ccco3)cc(C(F)(F)F)n2)c1C,-19.0%,-21.7,-20.1%,?,14.6µM*,18.4µM*
CCCNC(=S)Nc1ccc(Oc2ccccc2)cc1,14.1µM*,-7.1,15.8µM*,2.8%,16.4µM*,?
COc1ccc(N2CCN(S(=O)(=O)c3cc(-c4cc(C)no4)ccc3C(C)C)CC2)cc1,11.2%,-1.4,17.8%,7.3µM*,?,?
O=C(c1csnn1)N1CCC[C@@]2(CCN(c3ncccn3)C2)C1,·,·,·,·,-8.3%,6.4%
O=C(N/N=C/c1ccc(Cl)cc1)c1n[nH]c2c1CCCC2,0.517µM*,48.1,0.411µM*,?,0.92µM*,0.581µM*
COc1ccc(-n2c(=O)c3ccc(C(=O)NCc4ccc(C)cc4)cc3n(CC(=O)Nc3cccc(F)c3)c2=O)cc1,·,·,·,·,?,13µM*
SMILES,HT1080 IDH1KD tx,IL1B secr inh,HT1080-NT tox,ELG1 DNA repair,DT40 TDP1 no CPT,TDP1 cell CPT
Cc1ccc2nc(/C(C#N)=C/c3cn[nH]c3-c3ccc(F)cc3)[nH]c2c1,?,?,?,?,18.4µM*,?
COc1ccc(CCNC(=O)c2ccc(Cn3c(=O)c4ccccc4n(Cc4ccc(F)cc4Cl)c3=O)cc2)cc1OC,·,·,·,·,-23.4%,-12.6%
CC(C)c1ccc(CNc2cc(N3CCCC3)ccc2[N+](=O)[O-])cc1,-22.5%,?,?,12.3%,?,18.4µM*
Cn1c(=O)c2[nH]c(N3CCN(c4ccccn4)CC3)nc2n(C)c1=O,·,·,·,6.9%,·,·
CCOC(=O)c1cnc2ccc(OCC)cc2c1N1CCN(c2ccccc2OC)CC1,?,-55.1*,?,14.6µM*,11.6µM*,?
COc1ccc(-c2ccc(CCC(=O)O)n2CC(=O)Nc2cccc(Cl)c2C)cc1,·,·,·,·,-22.5%,9.0%
CCc1ccccc1NC(=O)C(=O)NCC(c1cccnc1)N1CCc2ccccc21 (stereo not drawn),·,·,·,·,20.6µM*,?
O=S(=O)(/N=C(\Sc1ccccc1)c1ccccc1)c1ccc(Cl)cc1,-23.6%,-52.6*,0.8%,-5.9%,11.2µM*,12.6µM*
CC(C)C(=O)Nc1nnc(NC(=S)Nc2ccccc2)s1,0.5%,-16.9,1.9%,?,?,?
CCOc1cc(N2CCOCC2)c(OCC)cc1NC(=O)CN1C(=O)NC(C)(c2ccc(OC)cc2)C1=O (stereo not drawn),-1.4%,0.0,-1.1%,·,9.1%,-6.3%
CCC(=O)Nc1cc(OC)c(NC(=O)c2ccccc2)cc1OC,15.9%,-15.5,19.0%,0.6%,-19.7%,-22.8%
COc1ccc(Nc2nc(N)nc(CCl)n2)cc1,23.1µM*,-59.8*,1.46µM*,?,?,23.1µM*
COc1cccc(OCCn2cc(C(C)=O)c3ccccc32)c1,?,8.6,?,?,18.4µM*,11.6µM*
O=C(/C=C/c1cn(CC(O)CN2CCCCC2)c2ccccc12)c1cccs1 (stereo not drawn),?,-67.8*,?,2.4%,16.4µM*,?
C/C(=N\Nc1cc(N2CCOCC2)nc(C)n1)c1cccc([N+](=O)[O-])c1,6.3%,-16.3,0.5%,14.6µM*,10.3µM*,16.4µM*
COc1ccc(-n2ccn(Cc3ccccc3C)c(=O)c2=O)cc1,·,·,·,·,-0.4%,1.0%
O=[N+]([O-])c1cc(S(=O)(=O)C(F)(F)F)ccc1Sc1nc2ccccc2[nH]1,18.4µM*,-102.9*,?,?,7.31µM*,7.31µM*

# Source: PubChem (National Center for Advancing Translational Sciences (NCATS))
